These results are taken from the supplement of paper PMC10849652.

Of roughly 8,800 targets only a part is listed; those with a hit were picked by preference. About 0.5% of all pairs of compound and target were hits. Values without a mark were called inactive.

UniProt P53667, sequence (P53667 whole entry, looked up): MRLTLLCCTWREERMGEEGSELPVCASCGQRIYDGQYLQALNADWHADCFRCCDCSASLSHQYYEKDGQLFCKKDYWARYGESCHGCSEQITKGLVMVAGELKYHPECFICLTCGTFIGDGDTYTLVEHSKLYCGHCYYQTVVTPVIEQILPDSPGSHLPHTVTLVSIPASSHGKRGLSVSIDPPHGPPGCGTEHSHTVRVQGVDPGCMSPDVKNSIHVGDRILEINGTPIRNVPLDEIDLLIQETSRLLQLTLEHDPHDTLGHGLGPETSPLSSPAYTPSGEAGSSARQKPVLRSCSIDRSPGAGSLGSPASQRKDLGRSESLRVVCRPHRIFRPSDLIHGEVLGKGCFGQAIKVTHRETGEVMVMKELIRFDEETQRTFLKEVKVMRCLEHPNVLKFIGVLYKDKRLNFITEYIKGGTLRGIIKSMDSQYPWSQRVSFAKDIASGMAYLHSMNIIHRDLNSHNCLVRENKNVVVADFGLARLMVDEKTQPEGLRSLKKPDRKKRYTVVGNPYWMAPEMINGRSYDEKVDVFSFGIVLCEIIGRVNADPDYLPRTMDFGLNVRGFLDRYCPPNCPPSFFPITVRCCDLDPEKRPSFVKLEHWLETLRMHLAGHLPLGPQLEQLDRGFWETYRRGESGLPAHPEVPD
UniProt Q96NW7, sequence (Q96NW7 whole entry, looked up): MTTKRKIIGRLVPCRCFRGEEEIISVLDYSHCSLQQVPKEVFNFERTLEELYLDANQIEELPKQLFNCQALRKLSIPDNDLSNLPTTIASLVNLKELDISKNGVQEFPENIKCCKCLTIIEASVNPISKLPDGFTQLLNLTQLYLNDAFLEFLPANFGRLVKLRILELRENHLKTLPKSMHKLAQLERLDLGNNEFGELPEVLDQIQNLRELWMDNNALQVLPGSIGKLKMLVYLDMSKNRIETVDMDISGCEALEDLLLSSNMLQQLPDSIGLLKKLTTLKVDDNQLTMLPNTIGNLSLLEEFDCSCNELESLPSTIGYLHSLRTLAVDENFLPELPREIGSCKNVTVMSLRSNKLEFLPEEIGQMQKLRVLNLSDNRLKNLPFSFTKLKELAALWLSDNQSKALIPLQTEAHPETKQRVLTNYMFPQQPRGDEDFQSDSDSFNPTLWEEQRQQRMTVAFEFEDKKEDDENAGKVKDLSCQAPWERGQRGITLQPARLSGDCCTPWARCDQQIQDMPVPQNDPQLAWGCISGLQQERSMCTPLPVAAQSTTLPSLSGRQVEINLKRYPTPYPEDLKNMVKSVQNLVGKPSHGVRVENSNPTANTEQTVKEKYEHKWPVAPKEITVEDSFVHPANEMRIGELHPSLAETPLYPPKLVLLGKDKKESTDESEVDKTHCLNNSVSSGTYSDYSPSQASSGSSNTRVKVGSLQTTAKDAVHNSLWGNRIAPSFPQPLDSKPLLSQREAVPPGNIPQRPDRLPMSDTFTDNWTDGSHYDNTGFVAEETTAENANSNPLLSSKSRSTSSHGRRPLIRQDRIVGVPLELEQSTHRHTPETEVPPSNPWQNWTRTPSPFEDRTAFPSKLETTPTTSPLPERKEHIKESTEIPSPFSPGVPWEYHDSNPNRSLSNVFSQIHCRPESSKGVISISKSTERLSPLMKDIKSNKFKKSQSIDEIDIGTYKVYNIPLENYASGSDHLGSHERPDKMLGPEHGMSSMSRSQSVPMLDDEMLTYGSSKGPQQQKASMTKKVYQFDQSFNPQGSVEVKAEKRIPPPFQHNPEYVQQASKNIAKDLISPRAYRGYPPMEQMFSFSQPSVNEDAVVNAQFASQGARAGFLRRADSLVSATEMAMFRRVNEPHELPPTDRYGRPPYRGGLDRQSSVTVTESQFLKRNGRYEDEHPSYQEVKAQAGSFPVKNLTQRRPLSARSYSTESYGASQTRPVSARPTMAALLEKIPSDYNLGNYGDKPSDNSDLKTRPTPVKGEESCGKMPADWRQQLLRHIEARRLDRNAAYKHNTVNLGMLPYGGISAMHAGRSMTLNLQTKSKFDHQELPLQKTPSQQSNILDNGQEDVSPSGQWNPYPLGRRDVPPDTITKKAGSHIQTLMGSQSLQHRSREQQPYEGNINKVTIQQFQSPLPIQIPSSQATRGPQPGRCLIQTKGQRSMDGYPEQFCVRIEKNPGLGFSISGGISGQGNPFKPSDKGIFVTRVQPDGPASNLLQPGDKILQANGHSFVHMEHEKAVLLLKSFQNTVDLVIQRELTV
UniProt Q9BVG8, sequence (Q9BVG8 whole entry, looked up): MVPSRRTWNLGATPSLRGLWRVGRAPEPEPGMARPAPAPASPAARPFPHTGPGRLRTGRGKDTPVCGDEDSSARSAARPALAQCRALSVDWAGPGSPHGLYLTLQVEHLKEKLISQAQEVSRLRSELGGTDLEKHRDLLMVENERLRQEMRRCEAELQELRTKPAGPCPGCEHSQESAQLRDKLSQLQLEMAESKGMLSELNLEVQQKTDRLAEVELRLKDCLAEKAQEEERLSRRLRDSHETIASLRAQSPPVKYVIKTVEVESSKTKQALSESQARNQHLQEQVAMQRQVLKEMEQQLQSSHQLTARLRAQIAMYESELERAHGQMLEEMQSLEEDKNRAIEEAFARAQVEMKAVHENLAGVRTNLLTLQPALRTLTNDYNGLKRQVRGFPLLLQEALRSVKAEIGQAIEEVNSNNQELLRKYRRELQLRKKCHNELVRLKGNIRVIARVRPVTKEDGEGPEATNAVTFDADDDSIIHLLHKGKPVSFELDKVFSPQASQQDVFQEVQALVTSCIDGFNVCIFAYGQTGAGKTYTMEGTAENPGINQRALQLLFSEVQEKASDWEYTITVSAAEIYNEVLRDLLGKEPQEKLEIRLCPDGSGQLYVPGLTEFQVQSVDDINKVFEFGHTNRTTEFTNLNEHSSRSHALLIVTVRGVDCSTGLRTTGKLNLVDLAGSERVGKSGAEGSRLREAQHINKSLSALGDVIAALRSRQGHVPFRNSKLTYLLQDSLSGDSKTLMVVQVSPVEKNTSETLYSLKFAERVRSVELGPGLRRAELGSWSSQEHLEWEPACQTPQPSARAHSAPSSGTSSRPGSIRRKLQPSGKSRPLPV
UniProt Q07866, sequence (Q07866 whole entry, looked up): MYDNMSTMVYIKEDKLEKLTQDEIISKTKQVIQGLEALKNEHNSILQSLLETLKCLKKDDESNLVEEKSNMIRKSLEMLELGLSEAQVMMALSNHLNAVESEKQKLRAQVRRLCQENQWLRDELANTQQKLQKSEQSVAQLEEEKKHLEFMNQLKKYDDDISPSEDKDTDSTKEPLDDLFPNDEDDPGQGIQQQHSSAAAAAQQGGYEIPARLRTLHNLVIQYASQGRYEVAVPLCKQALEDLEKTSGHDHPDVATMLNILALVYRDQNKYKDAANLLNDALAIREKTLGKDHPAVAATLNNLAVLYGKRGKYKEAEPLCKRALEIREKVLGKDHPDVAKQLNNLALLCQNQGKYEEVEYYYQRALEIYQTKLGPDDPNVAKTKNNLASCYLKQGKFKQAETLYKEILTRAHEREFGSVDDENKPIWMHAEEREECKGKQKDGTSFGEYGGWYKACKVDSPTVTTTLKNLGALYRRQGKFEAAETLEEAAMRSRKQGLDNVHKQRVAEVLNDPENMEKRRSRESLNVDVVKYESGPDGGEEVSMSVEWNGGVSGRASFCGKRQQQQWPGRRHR
UniProt P83369, sequence (P83369 whole entry, looked up): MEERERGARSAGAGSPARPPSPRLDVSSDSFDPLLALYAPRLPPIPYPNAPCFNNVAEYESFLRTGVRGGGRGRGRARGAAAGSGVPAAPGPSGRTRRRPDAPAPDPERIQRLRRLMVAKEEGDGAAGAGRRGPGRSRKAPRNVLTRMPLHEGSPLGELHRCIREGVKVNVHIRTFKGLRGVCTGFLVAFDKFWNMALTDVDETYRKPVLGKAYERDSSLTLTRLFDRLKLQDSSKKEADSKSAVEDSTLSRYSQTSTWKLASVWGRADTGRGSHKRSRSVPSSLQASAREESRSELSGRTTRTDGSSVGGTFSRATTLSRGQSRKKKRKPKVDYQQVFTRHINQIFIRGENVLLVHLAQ
UniProt Q16553, sequence (Q16553 whole entry, looked up): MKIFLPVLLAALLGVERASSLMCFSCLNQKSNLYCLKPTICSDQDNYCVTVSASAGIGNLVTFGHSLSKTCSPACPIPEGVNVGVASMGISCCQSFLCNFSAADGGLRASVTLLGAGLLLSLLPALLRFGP
UniProt O14782, sequence (O14782 whole entry, looked up): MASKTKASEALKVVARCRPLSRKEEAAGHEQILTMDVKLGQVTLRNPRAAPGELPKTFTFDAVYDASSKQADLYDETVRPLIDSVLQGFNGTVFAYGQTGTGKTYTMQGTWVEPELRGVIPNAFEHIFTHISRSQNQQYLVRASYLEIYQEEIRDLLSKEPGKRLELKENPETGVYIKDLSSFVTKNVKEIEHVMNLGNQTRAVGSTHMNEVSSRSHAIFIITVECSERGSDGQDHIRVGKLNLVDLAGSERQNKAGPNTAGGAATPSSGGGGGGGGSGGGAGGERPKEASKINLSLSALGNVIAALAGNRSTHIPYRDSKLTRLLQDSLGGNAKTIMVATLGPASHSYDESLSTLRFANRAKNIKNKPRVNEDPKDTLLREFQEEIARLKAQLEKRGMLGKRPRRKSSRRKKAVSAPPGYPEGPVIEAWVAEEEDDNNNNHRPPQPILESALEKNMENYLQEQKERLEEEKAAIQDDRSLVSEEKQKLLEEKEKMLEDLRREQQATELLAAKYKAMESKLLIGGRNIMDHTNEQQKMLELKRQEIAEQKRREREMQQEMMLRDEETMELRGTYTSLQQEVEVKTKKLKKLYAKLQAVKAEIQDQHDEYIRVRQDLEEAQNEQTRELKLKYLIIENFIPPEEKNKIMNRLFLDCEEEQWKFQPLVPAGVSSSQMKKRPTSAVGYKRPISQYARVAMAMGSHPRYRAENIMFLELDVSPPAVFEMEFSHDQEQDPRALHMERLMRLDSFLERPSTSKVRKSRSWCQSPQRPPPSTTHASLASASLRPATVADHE
UniProt O15243, sequence (O15243 whole entry, looked up): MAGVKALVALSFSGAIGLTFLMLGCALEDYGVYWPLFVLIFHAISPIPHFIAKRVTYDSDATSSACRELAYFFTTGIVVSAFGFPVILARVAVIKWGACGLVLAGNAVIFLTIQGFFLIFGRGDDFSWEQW

Compound in the first test: C1=CC(=CC=C1C2=NC3=C(N2)C=C(C=C3)C(=O)N)OC4=CC=C(C=C4)Cl
Briefly: log2 fold change, soluble protein after heating vs DMSO (PISA); higher = thermal stabilisation; K562 lysate, 10 uM; active = over 0.2 and 3.5 SD of the protein, either way, in both replicates (recomputed). Summed up:
(§1)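 To prepare the extract, K562 pellets were dounce-homogenised in PBS pH 7.4 with 1 mM MgCl2, giving crude material at 1 mg/mL protein. This was treated with 10 μM compound for 30 min, then heated in aliquots for 3 min over 48°C-58°C before pooling and addition of NP-40 to 0.5% at 4°C. Centrifugation at 21,000xg for 90 min left soluble protein in the supernatant, which TMTpro 16plex LC-MS/MS quantified with equalised channel sums. Results are log-two fold changes in thermal stability compared with solvent controls, from duplicates.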
Consider LSM11 (UniProt P83369), for which the log2 fold change is 0.065.
The same measure, in the same setting: in the case of MAPKAP1 (UniProt Q9BPZ7) it was -0.059; in that of KMT2B (UniProt Q9UMN6), -0.226.
In the case of MRC2 (UniProt Q9UBG0), the log2 fold change was 0.031.
The same measure, in the same setting: the result for KLC1 isoform 10 (UniProt Q07866) reads -0.165; that for KIF21A (UniProt H0YI78), 0.088.

Compound in a further test: C1=CC2=C(C=CC(=C2)/C=C\3/C(=O)NC(=NCC4=CC=CS4)S3)N=C1
Described as above. In a few lines:
as §1
As to MPDZ (UniProt O75970), the log2 fold change is -0.273.
On the same count and under the same terms, the result for KIF3C (UniProt O14782) reads -0.116.
On the same count and under the same terms, the result for LRIF1 (UniProt Q5T3J3) reads -0.301 (active); that for MAP3K6 (UniProt O95382), 0.183; that for LRRIQ1 (UniProt Q96JM4), -0.003.
Turning to LRPPRC (UniProt H7C3W8), the log2 fold change was -0.053.
On to LGALS3BP (UniProt Q08380), for which the log2 fold change was 0.331.
The same measure, in the same setting: the result for KRAS (UniProt P01116) reads -0.052.
On the same count and under the same terms, the result for MDM1 (UniProt Q8TC05) reads -0.066.
Still for that read-out and setting: in the case of LIMK1 (UniProt P53667) it was -0.088; in that of LRRC7 (UniProt Q96NW7), -0.493 (active); in that of LRP1 (UniProt Q07954), -0.092.
As to LRRC9 (UniProt Q6ZRR7), the log2 fold change is 0.02.
The same measure, in the same setting: in the case of LY6E (UniProt Q16553) it was 0.049.
Same read-out and setting: in the case of MEX3A (UniProt A1L020) it was -0.108; in that of KIFC3 isoform 6 (UniProt Q9BVG8), 0.004; in that of LSM11 (UniProt P83369), -0.056.

Compound in another test: C1=CC2=NC=CN=C2C=C1/C=C/3\C(=O)NC(=O)S3
Described as above. In a few lines: as §1
As to MCUB (UniProt Q9NWR8), the log2 fold change is 0.209.
As for MEGF8 (UniProt Q7Z7M0), the log2 fold change is 0.013.
In the case of MAN2B2 (UniProt Q9Y2E5), the log2 fold change was -0.003.
The same measure, in the same setting: in the case of MRPL27 (UniProt Q9P0M9) it was -0.019.
On the same count and under the same terms, the result for LEPROT (UniProt O15243) reads -0.02; that for LIMK1 (UniProt P53667), 0.133; that for MRPL30 isoform 2 (UniProt Q8TCC3), -0.037.
The same measure, in the same setting: the result for LRRC7 (UniProt Q96NW7) reads -0.108; that for METTL21A (UniProt Q8WXB1), 0.019; that for LY6E (UniProt Q16553), -0.033.
Take MED25 isoform 3 (UniProt Q71SY5): the log2 fold change is -0.062.
Same read-out and setting: in the case of MAP4K4 isoform 6 (UniProt O95819) it was 0.094; in that of KIFC3 isoform 6 (UniProt Q9BVG8), 0.076.
Consider MME (UniProt P08473), for which the log2 fold change is -0.067.
Still for that read-out and setting: in the case of KLC1 isoform 10 (UniProt Q07866) it was 0.122; in that of KIF21A (UniProt H0YI78), -0.015.
